Only some compounds are listed: those with a hit (about 1.1% of all), similar ones and a draw of the others.
Mtb bLac sens: beta-lactam sensitization of Mtb H37Rv | 330,000 compounds, 0.27% hits | inhibition, % at 25 µM | M. tuberculosis H37Rv growth with meropenem, percent inhibition; call rule not given here;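 note: growth measured after seven days incubation then overnight dye step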
Rv3671c inh: inhibitors of M. tuberculosis serine protease Rv3671c | AID 2606 | inhibition, % at 5.96 µM | P9WHR9 | 320,000 compounds, 0.048% hits; in the data active = inhibition above about 38%;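 note: extracellular domain of Rv3671c used as enzyme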
Target sequence (P9WHR9 whole entry, looked up, the tested form may be a part): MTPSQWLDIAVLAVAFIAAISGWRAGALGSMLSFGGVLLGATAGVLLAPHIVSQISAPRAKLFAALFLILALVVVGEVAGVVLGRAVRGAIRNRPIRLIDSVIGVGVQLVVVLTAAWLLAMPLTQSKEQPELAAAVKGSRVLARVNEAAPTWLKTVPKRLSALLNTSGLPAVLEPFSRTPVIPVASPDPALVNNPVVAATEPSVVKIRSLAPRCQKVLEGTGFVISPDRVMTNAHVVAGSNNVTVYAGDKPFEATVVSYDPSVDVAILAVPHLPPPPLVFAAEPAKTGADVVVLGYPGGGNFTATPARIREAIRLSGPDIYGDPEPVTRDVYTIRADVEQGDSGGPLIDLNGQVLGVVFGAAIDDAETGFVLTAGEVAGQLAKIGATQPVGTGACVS
RecA splice inh: blocks M. tuberculosis RecA intein splicing; P9WHJ3; cell-free RecA intein splicing, fluorescence; inhibition, % (concentration not given with the values); 290,000 compounds, 0.75% hits; in the data active = inhibition above about 30%
SSB-PriA inh: K. pneumoniae PriA-SSBct interaction inhibition. 430,000 compounds, 0.6% hits. AlphaScreen SSBct-PriA binding, biotinylated peptide. inhibition, % at 33 µM; in the data active = inhibition mostly above about 37%, no sharp cut-off; inactive = mostly below about 20%
UGM FP inh: blocks M. tuberculosis UGM enzyme; P9WIQ1; purified UGM, fluorescence polarization probe displacement; inhibition, % at 10 µM; 320,000 compounds, 0.06% hits; in the data active = inhibition above about 10%, passing the limit was not always enough
Large screens that a line does not name were inactive.

Cc1ccccc1C(N)=NOC(=O)/C=C/c1ccccc1	none (no result: Mtb bLac sens, Rv3671c inh, RecA splice inh, UGM FP inh)
O=C(Nc1ccc2c(c1)OCO2)C1CCN(c2ccc(-c3ccc(Cl)cc3)nn2)CC1	none (no result: Mtb bLac sens, Rv3671c inh, RecA splice inh, UGM FP inh)
COc1cccc(C=Nn2c(-c3n[nH]c4c3CCC4)n[nH]c2=S)c1OC	none (no result: Mtb bLac sens, Rv3671c inh, RecA splice inh, UGM FP inh)
CCOC(=O)C(CC)C(C)=NNC(=O)c1cccc(C)c1 (stereo unspecified)	none (no result: Mtb bLac sens, Rv3671c inh, RecA splice inh, UGM FP inh)
O=C(O)CCCNc1cc(N2CCC3(CC2)OCCO3)c2noc3c2c1C(=O)c1ccccc1-3	none (no result: RecA splice inh, SSB-PriA inh)
CCCSc1nnc(NC(=O)c2ccccc2C(F)(F)F)s1	none (no result: Mtb bLac sens, Rv3671c inh, RecA splice inh, UGM FP inh)
O=c1nc(NN=Cc2ccccn2)cn[nH]1	SSB-PriA inh 82 (no result: Mtb bLac sens, Rv3671c inh, RecA splice inh, UGM FP inh)
Brc1cc(-c2ccccn2)nc(-c2ccccn2)c1	SSB-PriA inh 58 (no result: Mtb bLac sens, Rv3671c inh, RecA splice inh, UGM FP inh)
Cc1ccc(S(=O)(=O)c2cn(CC(=O)Nc3ccon3)c3ccccc23)cc1	none (no result: Mtb bLac sens, Rv3671c inh, RecA splice inh, UGM FP inh)
O=C(c1ccc(Cl)s1)N(CCCn1ccnc1)c1nc2c(F)cccc2s1	SSB-PriA inh 38 (no result: Mtb bLac sens, Rv3671c inh, RecA splice inh, UGM FP inh)
Fc1ccc(NC(=S)N2CCCc3ccccc32)cc1	SSB-PriA inh 41
ClC1(Cl)CC1CSc1cccc2cccnc12 (stereo unspecified)	SSB-PriA inh 128 (no result: Mtb bLac sens, Rv3671c inh, RecA splice inh, UGM FP inh)
COc1ccc(Cl)cc1NC(=O)C(=O)NCCc1ccc2c(c1)CCCN2C	none (no result: Mtb bLac sens, Rv3671c inh, RecA splice inh, UGM FP inh)
COc1ccc(/C=N/NC(=O)c2nn(-c3ccc(C)c(C)c3)c(=O)c3ccccc23)cc1	none (no result: SSB-PriA inh)
COC(=O)CSc1cccc2cccnc12	none (no result: Mtb bLac sens, Rv3671c inh, RecA splice inh, UGM FP inh)
O=C(NCC1CCN(c2ccccn2)CC1)C(=O)NC1CC1	none (no result: Mtb bLac sens, Rv3671c inh, RecA splice inh, UGM FP inh)
O=C(CCl)Nc1ccccc1Sc1ccccc1	none (no result: RecA splice inh)
c1ccc(-c2nc(-c3ccccn3)nc(-c3ccccn3)n2)nc1	none
O=C(CN1CC(=O)Oc2ccccc21)OCC(=O)c1cccc(Br)c1	SSB-PriA inh 77
O=C(CSc1nnc(COc2ccccc2)o1)NCC1CCCO1 (stereo unspecified)	none (no result: Mtb bLac sens, Rv3671c inh, RecA splice inh, UGM FP inh)
CCOC(=O)CSC1=NC2=C(C(=O)CCC2)C(c2ccc(OCc3ccccc3)cc2)C1C#N (stereo unspecified)	none (no result: Mtb bLac sens, Rv3671c inh, RecA splice inh, UGM FP inh)
Cc1nc2ccccc2c(=O)n1-c1cccc(NC(=O)c2c(F)cccc2F)c1	none (no result: Mtb bLac sens, Rv3671c inh, RecA splice inh, UGM FP inh)
CCC1=NN2C(=N)/C(=C\c3cccn3-c3ccc(OC)cc3)C(=O)N=C2S1	UGM FP inh 14
O=C(Cn1c(C2CC2)nc2c(cnn2-c2ccccc2)c1=O)NC1CCCCC1	none (no result: Mtb bLac sens, Rv3671c inh, RecA splice inh, UGM FP inh)
CCCCOc1ccc(NC(=O)NCC2CCN(c3ccc(C)nn3)CC2)cc1	none (no result: Mtb bLac sens, Rv3671c inh, RecA splice inh, UGM FP inh)
Cc1ccc(NC(=O)c2ccccc2NC(=O)C2COc3ccccc3O2)c(C(=O)c2ccccc2)c1 (stereo unspecified)	SSB-PriA inh 61 (no result: Mtb bLac sens, Rv3671c inh, RecA splice inh, UGM FP inh)
Clc1cc(-c2ccccn2)nc(-c2ccccn2)c1	SSB-PriA inh 64 (no result: Mtb bLac sens, Rv3671c inh, RecA splice inh, UGM FP inh)
CCOC(=O)c1cnc2ccc(C)cc2c1Sc1ccc(F)cc1	RecA splice inh 67
O=C(CCl)Nc1cn(-c2ccccc2)nc1-c1ccccc1	RecA splice inh 40
Cc1ccccc1N(Cc1cc(=O)[nH]c2ccccc12)C(=O)CCl	Mtb bLac sens inconclusive, RecA splice inh 48 (no result: SSB-PriA inh)
COc1ccc(CN2CCN(C(C)C(=O)N(C)Cc3cccc(F)c3)CC2)cc1OC (stereo unspecified)	SSB-PriA inh 52
O=C(O)CCCNc1cc(N2CCN(C(=O)c3ccco3)CC2)c2noc3c2c1C(=O)c1ccccc1-3	SSB-PriA inh 41
CC(CC(=O)c1cccs1)CC(=O)c1cccs1	none
NNc1nc(N)nc(-c2ccccn2)n1	SSB-PriA inh 152 (no result: Mtb bLac sens, Rv3671c inh, RecA splice inh, UGM FP inh)
COc1cccc(C(=O)OCC(=O)NCc2ccc3c(c2)OCO3)c1OC	UGM FP inh 10 (no result: RecA splice inh)
O=C(O)c1ccccc1O	none
COC(=O)C(=NNc1ccc(Cl)cc1)Sc1nnc(-c2ccc(OC)cc2)n1C	SSB-PriA inh 116 (no result: Mtb bLac sens, Rv3671c inh, RecA splice inh, UGM FP inh)
COc1ccc(OC)c(NC(=O)CSc2nccn2-c2ccc(F)cc2)c1	SSB-PriA inh 54 (no result: Mtb bLac sens, Rv3671c inh, RecA splice inh, UGM FP inh)
Cc1cc(C(=O)c2ccccc2)c(NC(=O)CN2CCOCC2)s1	none
O=C(O)c1cc2c(cn1)[nH]c1ccccc12	SSB-PriA inh 80
Cc1cc2c(c(=O)[nH]1)C(c1ccncc1)C(C#N)=C(N)O2 (stereo unspecified)	none (no result: Mtb bLac sens, Rv3671c inh, RecA splice inh, UGM FP inh)
Brc1ccc2ccc3cccnc3c2n1	none (no result: Mtb bLac sens, Rv3671c inh, RecA splice inh, UGM FP inh)
CCOC(=O)c1c(N/C=C(\C#N)c2nc(-c3cccs3)cs2)sc2c1CCC(C(C)(C)C)C2 (stereo unspecified)	none (no result: Mtb bLac sens, Rv3671c inh, RecA splice inh, UGM FP inh)
COc1ccc(OC)c(C2C(C#N)=C(N)Oc3cc(C)[nH]c(=O)c32)c1 (stereo unspecified)	none
CN1CCN(c2cc(N3CCN(C(=O)c4ccco4)CC3)c3c4c(onc24)-c2ccccc2C3=O)CC1	SSB-PriA inh 77
Cc1cc(C)cc(N=c2c([N+](=O)[O-])nn(-c3cccc(Cl)c3)n2O)c1	none
COc1cccc(-n2ccnc2SCC(=O)Nc2cc(OC)ccc2OC)c1	SSB-PriA inh 46
COc1ccc(C(O)=C2C(=O)C(=O)N(CCCn3ccnc3)C2c2ccccn2)cc1C (stereo unspecified)	none (no result: Mtb bLac sens, Rv3671c inh, RecA splice inh, UGM FP inh)
Cc1ccc(C(=O)Nc2ccc(C(=O)NN=Cc3ccc(C)o3)cc2)cc1	none (no result: Mtb bLac sens, Rv3671c inh, RecA splice inh, UGM FP inh)
CCOCCn1c(=NC(=O)C(C)C)sc2cc(NC(C)=O)ccc21	SSB-PriA inh 37 (no result: Mtb bLac sens, Rv3671c inh, RecA splice inh, UGM FP inh)

Screening data: PubChem BioAssay, several laboratories
